Screening data deposited in PubChem by Emory University Molecular Libraries Screening Center.
14-3-3 PPI: modulators of 14-3-3 gamma protein binding, primary screen, biochemical, fluorescence polarization; 14-3-3 protein gamma (Homo sapiens), P61981; FP, 14-3-3gamma / TMR-pS259-Raf peptide binding; inhibition, % at 40 µM; 160,000 tested, 0.19% active; AID 422, 2006; in the data active means inhibition above about 30%;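 further: 0% = protein plus tracer without compound and 100% = blank with tracer alone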
Target sequence (P61981 whole entry, looked up): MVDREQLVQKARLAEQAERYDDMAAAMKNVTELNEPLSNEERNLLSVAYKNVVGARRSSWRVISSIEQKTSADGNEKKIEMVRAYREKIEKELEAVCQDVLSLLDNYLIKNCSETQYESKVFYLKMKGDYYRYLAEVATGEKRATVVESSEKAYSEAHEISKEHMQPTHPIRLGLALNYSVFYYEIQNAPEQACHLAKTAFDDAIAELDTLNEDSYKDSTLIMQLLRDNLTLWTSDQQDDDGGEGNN
* = called active by the depositor; + = active, no number; ! = not confirmed by another sample. The entries come from a sample that favours hits as a whole.

SMILES	14-3-3 PPI
COC(=O)C1=C(C(=O)OC)C(c2cccc([N+](=O)[O-])c2)c2sc(=O)[nH]c2S1 (configuration not stated)	34*
C=CCSc1nnc2c(n1)OC(c1ccc(OC)c(OC)c1)Nc1ccccc1-2 (configuration not stated)	-4
O=C(NCc1cccs1)c1cc2nc(-c3cccs3)cc(C(F)(F)Cl)n2n1	-1
CC(C)(C)c1ccc(S(=O)(=O)Nc2ccc(O)c3ccccc23)cc1	-7
O=C(NCCCN1CCc2ccccc2C1)C1CCCN(S(=O)(=O)c2cccs2)C1 (configuration not stated)	-5
CC(C)(C)NC(=O)CSc1nsc(SCC(=O)NC(C)(C)C)c1C#N	-1
C=CCC1C(C)=NN(C(=O)c2ccc(Cl)cc2)C1(C)O (configuration not stated)	-6
O=C(NC1CCCC1)c1ccc(CS(=O)c2ccccc2)o1 (configuration not stated)	-4
CCc1ccccc1NC(=O)c1cc(S(=O)(=O)NCCc2ccc(Cl)cc2)ccc1F	-2
CCCOC(=O)C1=C(C)N(C)C(=O)NC1c1ccc(Cl)cc1 (configuration not stated)	-1
CCSc1nnc2c(n1)OC(c1cc3c(cc1Cl)OCO3)Nc1ccccc1-2 (configuration not stated)	21
O=C1SC(Nc2ccccc2Cl)C(=O)N1c1ccccc1 (configuration not stated)	-4
Fc1cccc(C2C=C(c3cccs3)Nc3nnnn32)c1 (configuration not stated)	63*
O=C(c1cn(CCOc2ccccc2F)c2ccccc12)C(F)(F)F	-9
CCCSc1nnc2c(n1)OC1(CCCC1)Nc1ccc(Br)cc1-2	-58
Cc1cccc(NC(=O)CCN2C(=S)NC(C)(C)CC2C)c1C (configuration not stated)	4
O=c1c2ccc(Cl)cc2[nH]c(=S)n1Cc1ccc(F)cc1	2
OCCN1CCOCCN(CCO)CCN(CCO)CC1	147*!
CC1CCN(C(=O)c2c[nH]c3ccc(S(=O)(=O)N4CCCCC4c4cccnc4)cc3c2=O)CC1 (configuration not stated)	-1
CSc1nnc2c(n1)OC(c1ccc(C)cc1)Nc1ccccc1-2 (configuration not stated)	6
CC(C)C1=CC23CCC4C(C)(C(=O)O)CCCC4(C)C2CC1C1C(=O)OC(=O)C13 (configuration not stated)	47*
O=c1[nH]c(=O)n(CCO)c2nsnc12	-2
CSc1nnc2c(n1)OC(c1ccncc1)Nc1ccccc1-2 (configuration not stated)	-7
Fc1ccc(-c2cnc3ccccc3n2)cc1	-9
COc1cc(C=Nc2ccc(NC(C)=O)cc2)cc(OC)c1OC	-1
SMILES	14-3-3 PPI
N#Cc1c(N=Cc2ccc(Cl)c([N+](=O)[O-])c2)sc2c1CCCC2	-8
O=C(NC(NCCC12CC3CC(CC(C3)C1)C2)(C(F)(F)F)C(F)(F)F)c1ccccc1	8
CCOC(=O)c1cc2c(=O)n3ccccc3nc2n(CC2CCCO2)c1=NC(=O)c1cccs1 (configuration not stated)	-16
CCOc1ccc(C(=O)Nc2ccc3nn(-c4ccc(CC)cc4)nc3c2)cc1	-3
COc1ccc(Cl)cc1NC(=O)CN(Cc1ccccc1)S(=O)(=O)c1ccccc1	6
COc1cc(C2Nc3ccc4ncccc4c3C3=C2C(=O)CC(C)(C)C3)ccc1OC(C)=O (configuration not stated)	-9
O=C(C1CCN(S(=O)(=O)c2ccc(F)cc2)CC1)N1CCc2ccccc2C1	-5
COC(=O)c1ccc(C2C3=C(CC(c4ccco4)CC3=O)Nc3ccccc3N2C(=O)c2ccccc2)cc1 (configuration not stated)	-21
CCC(=O)N1CCc2cc(Br)cc(S(=O)(=O)Nc3ccc(C)cc3Cl)c21	0
CCOC(=O)c1cc2c(=O)n3ccccc3nc2n(C)c1=NC(=O)c1ccco1	-24
N#CC(C#N)C(C#N)(C#N)C1CCCCC1=O (configuration not stated)	142*
CC1CCCCN1S(=O)(=O)c1ccc(C(=O)Nc2nc3c(s2)COc2ccccc2-3)cc1 (configuration not stated)	-44
CCSc1c(C(N)=O)ccc2c1C(=O)c1ccccc1C2=O	-42
Cc1cccc(-c2nnc(NC(=O)c3cccc(C(F)(F)F)c3)s2)c1	-2
C=CCOc1cccc(C2Nc3ccccc3-c3nnc(SC)nc3O2)c1 (configuration not stated)	134*
O=C(O)c1ccccc1C1=Nc2ccc(O)cc2Oc2cc(O)ccc21	123*
Cc1ccc(CNC(=O)c2ccc(CNS(=O)(=O)c3ccc(C)cc3)cc2)cc1	-6
CC(=O)Oc1ccc2ccccc2c1C=Nc1cc([N+](=O)[O-])ccc1C	87*
N#Cc1c(N=Cc2cc([N+](=O)[O-])ccc2O)sc2c1CCCC2	-13
O=C(O)c1cc(N2C(=O)c3ccc([N+](=O)[O-])c4c([N+](=O)[O-])ccc(c34)C2=O)ccc1O	-32
CCSc1nnc2c(n1)OC(C1CC=C(C)CC1C)Nc1ccccc1-2 (configuration not stated)	-31
CCOc1cccc(C2Nc3ccccc3-c3nnc(SC)nc3O2)c1OC (configuration not stated)	-1
COc1cccc(CNC(=O)CCS(=O)(=O)c2ccc3c(c2)CC(C)N3C(C)=O)c1 (configuration not stated)	0
CCNc1cccc2c1C(=O)N(C)C2=O	-15
CC1=NN(C(=O)c2ccc(Cl)cc2)C(C)(C)C1	49*
SMILES	14-3-3 PPI
Cc1cc(NS(=O)(=O)c2ccc(NC(=O)CCN3C(=O)c4ccccc4C3=O)cc2)no1	-10
Fc1ccccc1C1C=C(c2cccc(Br)c2)Nc2nc3ccccc3n21 (configuration not stated)	-11
CC(=O)Nc1cccc(NC(=O)c2cn(C)c(=O)c3ccccc23)c1	4
C=CCN1C(C(=O)c2ccccc2)=C(NC(=O)c2ccc(Cl)cc2)c2ccccc2S1(=O)=O	1
CCC(=O)N1CCc2cc(S(=O)(=O)N3CCCCC3c3cccnc3)ccc21 (configuration not stated)	-20
CS(=O)(=O)Nc1ccc(C2=NN(S(C)(=O)=O)C(c3ccc(F)cc3)C2)cc1 (configuration not stated)	-176
CC(C)Cn1c(C=Cc2ccc(Cl)cc2)nc2ccccc21	-8
CN1CCc2c(sc(/N=C/c3cccs3)c2C(N)=O)C1	-37
CSc1nnc2c(n1)OC(c1ccccc1Br)Nc1ccccc1-2 (configuration not stated)	41*
CC(=O)OCCNc1cc(SC2CCCCC2)c2nonc2c1[N+](=O)[O-]	6
COc1ccc(OC)c(C2C3CN(C(C)C)CC=C3C(C#N)=C(N)C2(C#N)C#N)c1 (configuration not stated)	-27
CCOC(=O)c1nc(NC(=O)COc2ccc(Cl)cc2)sc1C	1
CN(C)c1ccc(N=Cc2nc(-c3ccccc3)oc2O)cc1	112*
N#Cc1c(N=Cc2cc([N+](=O)[O-])ccc2Cl)sc2c1CCCC2	1
O=c1oc2ccccc2cc1C1=NN(c2ccccc2)C(c2ccccc2)C1 (configuration not stated)	54*
Cc1cccc(C(=O)Nc2cccc(NC(=O)c3cccc(C)c3)c2)c1	45*
CCOc1ccc(-c2n[nH]c3c2C(c2ccccn2)N(c2ccc(Br)cc2)C3=O)cc1 (configuration not stated)	-9
CCSc1nnc2c(n1)OC(c1ccccc1C)Nc1ccccc1-2 (configuration not stated)	41*
CCCCc1ccc(C(=O)Nc2cc3cccc(OC)c3oc2=O)cc1	-1
COc1ccc(-c2nnc(SCc3ccc([N+](=O)[O-])cc3)n2-c2ccccc2)cc1	7
CCn1cc(C(=O)NC2CCCCC2)c(=O)c2cc(S(=O)(=O)N3CCCCCC3)ccc21	6
Cn1c(=S)[nH]c2ccccc2c1=O	-9
